# Screens (PubChem)
# ELG1 repair inh – blocks ELG1-dependent DNA repair in HEK293T cells. HEK293T ELG1-luciferase reporter, luminescence, 16 h; DNA damage induced by 5-fluorouridine. Potency, µM (doses to about 46.1 µM), inactives show at the top dose activity change, negative = inhibition, usual class: inhibitors. hit rate 2.3% among 330,000; note: potency is the fitted concentration of half-maximal effect; nearly all actives have a fitted effect of over 55% in size
#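 DMSO vehicle served as the neutral condition. Each well held 2,000 cells given 5-fluorouridine plus compound; after 16 hr at 37 °C/5% CO2, ONE-Glo was added and luciferase measured 30 min later.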
# IL1B secr inh – inflammasome signaling inhibition, IL-1 beta readout. THP-1 LPS/ATP IL-1B secretion, AlphaLISA, 16 h; active compounds read low. activity change, % at 57.5 µM. AID 743279. hit rate 4.7% among 360,000; in the data active = activity change below about -50%; inconclusive = mostly about -30% to -49%
#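 THP-1 cells pretreated 1 hr with compounds (up to 57.5 uM final), then stimulated with LPS (250 ng/mL final) plus ATP (1.25 mM final); secreted IL-1B measured by AlphaLISA after 16 hr, decreased signal indicating inhibition.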
# HT1080NT lethal – kills 2HG-producing HT-1080-NT fibrosarcoma cells. HT-1080-NT fibrosarcoma viability, CellTiter-Glo ATP luminescence, 48 h. Potency, µM (doses to about 46.1 µM), for the others: at the top dose activity, negative = less viability, actives largely listed as cytotoxic. hit rate 1.6% among 360,000. AID 686970;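 note: NT is the 2HG producing partner of a matched IDH1 knockdown line; potency is the fitted concentration of half-maximal effect; 0% = DMSO-treated cells and -100% = media-only wells without cells; nearly all actives have a fitted effect of over 55% in size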
#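 HT-1080-NT; 750 cells/well; 5% FBS RPMI; 48 h compound, 37 degrees C; CellTiter-Glo luminescence; curve fitting and curve-class assignment.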
# HT1080 IDH1KD tx – HT-1080 IDH1 knockdown cell toxicity (counter line). HT-1080 IDH1 knockdown viability, ATP luminescence, 48 h. Potency, µM (top dose mostly 46.1 µM), for inactives: at the top dose activity, negative = toxicity, hits mostly cytotoxic. hit rate 2% among 360,000. AID 686971;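 note: potency is the fitted concentration of half-maximal effect; 0% = DMSO wells and -100% = cell-free medium wells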
#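 Luminescent ATP read-out (CellTiter-Glo, 10 min at room temperature) after 48 h compound exposure at 37 °C gave viability of IDH1-knockdown HT-1080 cells. Activity was normalised to DMSO and cell-free wells, then fitted as concentration-response curves.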
# TDP1 cell CPT – growth inhibition of DT40 Tdp1-/-;hTDP1 cells with camptothecin (screen for TDP1 inhibitors) | chicken DT40 Tdp1-/-;hTDP1 cells + 20 nM CPT, ATP luminescence, 48 h | Potency, µM (titrated, usually from 46.2 µM), for the others: top-dose activity change, negative = growth inhibition, most hits filed as inhibitors | hit rate 12% among 420,000 | AID 686979; note: potency is the fitted concentration of half-maximal effect; nearly all actives have a fitted effect of over 55% in size
#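 Chicken DT40 Tdp1-/- cells stably complemented with human TDP1 were seeded at 400 cells/well in medium containing 20 nM camptothecin, exposed to pin-transferred compounds, and grown at 37 °C for at least 48 hr. Viability was read as ATP luminescence.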
# TDP1 cell noCPT – qHTS for Inhibitors of human tyrosyl-DNA phosphodiesterase 1 (TDP1): qHTS in cells in absence of CPT; DT40 Tdp1-/- hTDP1 cells, no CPT, ATP luminescence, 48 h; Potency, µM (series often up to 46.2 µM), for inactives: top-dose activity change, negative = growth inhibition, hits mostly inhibitors; hit rate 15% among 420,000; note: potency is the fitted concentration of half-maximal effect; nearly all actives have a fitted effect of over 55% in size
#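 Growth kinetics read by CellTiter-Glo luminescence after ≥48 hr at 37 °C. Cells: DT40 Tdp1-/- stably carrying human TDP1, 400 per well, compound exposure in the absence of CPT (DMSO vehicle).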
# An asterisk follows results filed as active; ? = inconclusive; . = no result shown; [ ] = dose if it differs, or a comment. A selection: hits, their analogues and other compounds. The true share with any hit is near 19%. Unless noted, calls come from the whole dose curve; as a rule, active = well fitted curve in the direction sought with a large enough effect; inconclusive = small, poorly fitted or top-dose-only effect, or another doubt; inactive = no such curve, though single readings can be large; an effect the other way counts as inactive or inconclusive. Unless noted, % is set by controls: 0 for no effect and ±100 for the full control effect.
SMILES,ELG1 repair inh,IL1B secr inh,HT1080NT lethal,HT1080 IDH1KD tx,TDP1 cell CPT,TDP1 cell noCPT
CC1(C)Oc2ccc(C#N)cc2[C@@H](OC2=CC(=O)CC2)[C@@H]1O,.,.,.,.,-10.4%[92.5 µM],1.6%[92.5 µM]
C=CCc1cccc(CNc2cnc3ccccc3c2)c1O,?,9.8,-12.7%,-27.5%,6.51µM*,10.3µM*
COc1cc(C(=O)OCC(=O)N2CCNC2=O)cc(Cl)c1OC,11.6%,12.6,-0.5%,0.3%,6.9%,-20.6%
O/N=C1\CCC\C1=C/c1ccco1,17.0%,-1.1,-0.6%,8.2%,6.6%,-1.3%
Cc1cc(-n2c(C)cc(C(=O)CSc3ccccn3)c2C)no1,?,2.6,-5.7%,-0.1%,?,?
COCCCNC(=O)CSC1=Nc2ccccc2C2=NC(CCC(=O)NCc3ccccc3OC)C(=O)N12 (configuration not stated),.,.,.,.,16.4µM*,18.4µM*
COc1ccc(CC(=O)N(C)Cc2ccc(C(C)(C)C)cc2)cc1S(=O)(=O)N1CCOCC1,0.5%,0.0,-0.1%,-0.4%,20.6µM*,29.1µM*
O=C(NCCc1ccccn1)C1CCN(S(=O)(=O)c2ccc3ccccc3c2)CC1,11.7%,-17.9,1.4%,2.2%,-22.3%,-9.9%
C=CCN(C(=O)CCC(=O)O)C1CC(=O)N(c2ccc(OC)cc2)C1=O (configuration not stated),13.9%,31.5,14.0%,16.6%,2.5%,-1.9%
COc1ccc(-c2cn3nc(N4CCCC(C(=O)Nc5ccccc5OC)C4)sc3n2)cc1 (configuration not stated),.,.,.,.,14.6µM*,16.4µM*
CS(=O)(=O)c1ccc(Cl)c(NC(=O)CCl)c1,?,-100.3*,?,?,5.8µM*,10.3µM*
CC(C)Oc1cc(NC(=O)CS(=O)CC(=O)Nc2cccc(C(F)(F)F)c2)c(Cl)cc1Cl (configuration not stated),0.3%,-63.5*,?,?,20.6µM*,16.4µM*
CCN(CC)c1ccc(NC(=O)c2cc(S(=O)(=O)N3CCc4ccccc43)cn2C)c(C)c1,.,.,.,.,-28.6%,?
O=C(c1cc(-c2ccncc2)nc2ccc(Br)cc12)N1CCN(Cc2ccc3c(c2)OCO3)CC1,?,-62.9*,0.9%,4.0%,?,23.1µM*
Cc1ccc(S(=O)(=O)c2c(Nc3cc(C)ccc3C)sc(C(=O)c3ccc4c(c3)OCO4)c2N)cc1,.,.,.,.,6.51µM*,7.31µM*
COc1cc(CCC(=O)Nc2cccc(C(F)(F)F)c2)cc(OC)c1OC,-12.1%,0.8,11.9%,8.6%,?,13µM*
CCOC(=O)c1c(S(=O)(=O)NCC(C)c2ccccc2)c(C)n(C)c1C (configuration not stated),-4.2%,-12.9,-7.3%,-13.7%,-13.0%,-17.8%
CC[C@]12C(=O)N(C)C[C@H]([C@@H]3C(=O)N(Cc4ccccc4)C(=O)[C@@H]31)N2C(=O)c1ccc(Br)cc1,.,11.2,-1.5%,-9.7%,9.3%,0.7%
CC1(C(=O)NS(=O)(=O)C2CC2)CCCN(C(=O)c2cccnc2Oc2ccccc2)C1 (configuration not stated),.,-6.5,?,11.3%,?,1.03µM*
C[C@@H]1CN([C@@H](C)CO)S(=O)(=O)c2ccc(Br)cc2O[C@@H]1CN(C)C(=O)C1CC1,.,-11.0,1.7%,-1.7%,-3.2%,?
CC(C)CCN(C(=O)c1csnn1)C(C(=O)NC1CCCCC1)c1ccc(F)cc1 (configuration not stated),0.9%,-56.7*,-29.4%,-8.1%,-16.9%,?
O=C1N[C@@H](c2ccccc2)COC(=O)[C@@H](Cc2ccc(F)cc2)CC/C=C/C[C@H]1CC(=O)N(CCO)Cc1ccccc1,14.6µM*,?,?,?,11.6µM*,9.2µM*
O=[N+]([O-])c1ccccc1SNc1ccccc1,.,?,-7.8%,-9.2%,-27.7%,-28.4%
O=C(Nc1nnc(-c2ccncc2)s1)C1CCCO1 (configuration not stated),?,0.0,7.0%,7.5%,-8.8%,-13.8%
CCc1cccc(NC(=O)CN2Cc3ccccc3C2=O)c1,.,.,.,.,3.3%,?
SMILES,ELG1 repair inh,IL1B secr inh,HT1080NT lethal,HT1080 IDH1KD tx,TDP1 cell CPT,TDP1 cell noCPT
Cc1ccccc1C(OCC(O)CN1CCN(CCO)CC1)c1ccccc1 (configuration not stated),2.1%,?,-5.1%,-13.4%,-11.5%,7.7%
Cc1oc2cc3oc(=O)c(CCC(=O)NCCCN4CCCC4=O)c(C)c3cc2c1C,15.3%,-25.2,1.3%,0.2%,14.6µM*,?
O=C(NCC(c1ccc2c(c1)OCO2)N1CCOCC1)c1ccc(F)cc1 (configuration not stated),.,.,.,.,-27.9%,-27.9%
Cc1cccc(NC(=O)CSc2ccc(-c3ccccn3)nn2)c1C,-29.6%,64.3,-11.0%,-13.7%,-3.5%,?
CN(C)c1ccc(N/C=C/C(=O)C(C)(C)C)cc1,?,-97.5*,-21.1%,?,18.4µM*,?
COc1ccc(CCNC(=O)c2cc3c(=O)n4ccccc4nc3n(CCCN3CCOCC3)c2=N)cc1,10.3%,-27.5,-14.3%,-7.9%,?,?
OCCn1c(-c2ccc3c(c2)OCO3)csc1=Nc1ccccc1,?,-62.5*,-3.6%,-25.6%,16.4µM*,20.6µM*
COc1cccc(/C=N/Nc2ncnc3c2[nH]c2ccc(C)cc23)c1OC,20.2%,149.1,-10.7%,-0.5%,2.06µM*,5.8µM*
COc1cc(/C=N/NC(=O)c2cc(-c3cccn3C)n[nH]2)cc(OC)c1OC,?,-85.3*,2.1%,-6.5%,20.6µM*,20.6µM*
NC(=O)CN1C(=O)C2(SCC(=O)N2c2cccc(F)c2)c2ccccc21 (configuration not stated),.,.,.,.,8.4%,5.2%
CCOC(=O)c1c(C)nc2sc3c(=O)n(-c4ccc(C(C)=O)cc4)nnc3c2c1-c1ccc(OC)cc1,?,-1.9,-8.2%,-11.2%,?,?
COc1cc(-c2nnc(Sc3ccc(C(F)(F)F)cc3[N+](=O)[O-])o2)cc(OC)c1OC,-4.7%,?,5.9%,5.1%,20.6µM*,23.1µM*
CCOc1ccc(C(=O)N2CCN(c3ncccn3)CC2)cc1,.,-6.5,5.0%,5.4%,5.8%,-13.0%
CCOC(=O)C(c1ccccc1)C(Nc1ccc(F)cc1)c1ccccn1 (configuration not stated),?,14.9,-6.3%,-15.5%,?,18.4µM*
